Screens from PubChem BioAssay.
RORgamma inh = ROR gamma (mouse) transcription inhibition. P51450. Drosophila S2 Gal4-RORgamma UAS-luciferase reporter, 20 h. Potency, µM (top dose mostly 53.6 µM), without a hit: at the top dose activity change, negative = inhibition, usual class: inhibitors. actives 5.4% (n = 310,000); note: nearly all actives have a fitted effect of over 60% in size
Target sequence (P51450 whole entry, looked up, the tested form may be a part): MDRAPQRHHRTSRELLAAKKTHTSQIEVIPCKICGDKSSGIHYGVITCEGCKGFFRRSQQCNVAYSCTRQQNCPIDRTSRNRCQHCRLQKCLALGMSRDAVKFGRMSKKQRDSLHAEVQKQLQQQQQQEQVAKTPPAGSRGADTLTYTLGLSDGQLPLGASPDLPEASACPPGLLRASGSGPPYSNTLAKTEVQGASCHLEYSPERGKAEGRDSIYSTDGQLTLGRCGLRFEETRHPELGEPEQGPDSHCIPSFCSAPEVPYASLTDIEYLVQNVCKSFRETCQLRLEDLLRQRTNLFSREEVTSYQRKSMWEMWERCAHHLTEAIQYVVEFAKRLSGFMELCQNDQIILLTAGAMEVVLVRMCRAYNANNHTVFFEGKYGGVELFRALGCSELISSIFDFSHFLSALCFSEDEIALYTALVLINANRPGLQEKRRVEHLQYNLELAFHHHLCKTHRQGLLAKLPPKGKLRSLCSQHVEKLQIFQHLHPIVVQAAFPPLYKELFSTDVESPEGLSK
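Stably transfected Drosophila Schneider cells are the test system, with ROR gamma fused to Gal4 and luciferase under UAS control; luminescence is read after 20 hr of 700 uM copper sulfate induction at ambient temperature.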
12-LOX inh = ALOX12 (human) lipoxygenase inhibition | P18054 | purified 12hLO, xylenol orange hydroperoxide absorbance | Potency, µM (doses to about 108 µM), for the others: at the highest dose activity change, negative = inhibition, usual class: inhibitors | actives 1.1% (n = 580,000)
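Hydroperoxide product was detected by ferrous iron/xylenol orange as the 573 to 405 nm absorbance ratio. Arachidonic acid at 40 uM (final) was turned over for 30 min at room temperature by 150 nM human 12hLO, pH 7.0 Hepes buffer, after 15 min compound preincubation.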
ELG1 repair inh = blocks ELG1-dependent DNA repair in HEK293T cells | Potency, µM (doses to about 46.1 µM), for the others: at the highest dose activity change, negative = inhibition, usual class: inhibitors | AID 504467 | HEK293T ELG1-luciferase reporter, luminescence, 16 h; DNA damage induced by 5-fluorouridine | actives 2.3% (n = 330,000); note: nearly all actives have a fitted effect of over 55% in size
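HEK293T cells expressing luciferase-tagged ELG1 (2,000/well) received 5-Fluorouridine plus compound or DMSO for 16 hr at 37 °C. Luciferase was read by ONE-Glo luminescence after 30 min at room temperature.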
DT40 TDP1 no CPT = qHTS for Inhibitors of human tyrosyl-DNA phosphodiesterase 1 (TDP1): qHTS in cells in absence of CPT | Potency, µM (top dose mostly 46.2 µM), inactives show at the top dose activity change, negative = growth inhibition, usual class: inhibitors | actives 15% (n = 420,000) | AID 686978, 2013 | DT40 Tdp1-/- hTDP1 cells, no CPT, ATP luminescence, 48 h; note: nearly all actives have a fitted effect of over 55% in size
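Seeded 400 DT40-hTDP1 cells/well (vehicle DMSO, no 20 nM CPT); pinned compounds; ≥48 hr at 37 °C; CellTiter-Glo luminescence as viability measure.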
VP16 counter = Gal4-VP16 reporter inhibition counter-screen. Potency, µM (titrated, usually from 53.6 µM), without a hit: top-dose activity, negative = inhibition, usual class: inhibitors. actives 3.5% (n = 310,000). Drosophila S2 Gal4-VP16 UAS-luciferase, luminescence, 20 h;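 note: Gal4-VP16 expression switched on by copper sulfate through the metallothionein promoter; nearly all actives have a fitted effect of over 50% in size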
TDP1 cell CPT = growth inhibition of DT40 Tdp1-/-;hTDP1 cells with camptothecin (screen for TDP1 inhibitors); chicken DT40 Tdp1-/-;hTDP1 cells + 20 nM CPT, ATP luminescence, 48 h; Potency, µM (doses to about 46.2 µM), for inactives: at the highest dose activity change, negative = growth inhibition, usual class: inhibitors; actives 12% (n = 420,000); AID 686979; note: nearly all actives have a fitted effect of over 55% in size
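Chicken DT40 Tdp1-/- cells stably complemented with human TDP1 were seeded at 400 cells/well in medium containing 20 nM camptothecin, exposed to pin-transferred compounds, and grown at 37 °C for at least 48 hr. Viability was read as ATP luminescence.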
An asterisk follows results filed as active; ? = inconclusive; . = no result given; [ ] = another dose, or the depositor's remark. Most compounds without a hit are left out; they make up all but 15% or so of the library. Calls come from the whole dose curve; as a rule, active = well fitted curve in the direction sought with a large enough effect; inconclusive = small, poorly fitted or top-dose-only effect, or another doubt; inactive = no such curve, though single readings can be large; an effect the other way counts as inactive or inconclusive. % is set by controls: 0 for no effect and ±100 for the full control effect; potency is the fitted concentration of half-maximal effect.

SMILES | RORgamma inh | 12-LOX inh | ELG1 repair inh | DT40 TDP1 no CPT | VP16 counter | TDP1 cell CPT
Cc1ccc(NC(=O)CCn2c(=O)c3cccn3c3ccccc32)cc1Cl | . | -14.2% | . | 23.1µM* | . | 18.4µM*
Cc1ccc(OCCNS(=O)(=O)c2ccc(N3CCCC3=O)cc2)cc1 | ? | 21.5% | ? | 5.8µM* | 12.6µM* | 6.51µM*
CCN(CC)S(=O)(=O)c1cc(NS(=O)(=O)c2cccs2)ccc1C | . | -8.6% | -19.5% | 5.8µM* | . | -22.7%
Fc1ccc(CNC(=S)NC2CCCCCC2)cc1 | 6.31µM* | ? | ? | -23.8% | 11.2µM* | 0.9%
CCOC(=O)N1CCN(C(=O)Cc2ccc(C)cc2)CC1 | 6.8% | -2.7% | ? | -11.5% | 0.7% | -13.7%
CCN(Cc1cc(=O)n2ccsc2n1)Cc1nc2ccccc2c(=O)[nH]1 | 2.24µM* | -2.4% | 8.7% | -16.2% | 10µM* | -19.2%
Cc1cc(NO)c(C(C)C)cc1N=O | ? | -16.1% | -11.8% | 10.3µM* | -16.0% | 8.2µM*
C=CCc1cc(CNC)cc(OC)c1OCC | . | 4.6% | . | . | . | .
CCOc1ccc(NC(=O)c2ccc3c(c2)N(CC)C2CCCCN2C3=O)cc1 (configuration not stated) | . | 40.8% | . | . | . | .
COc1ccccc1-c1nnc(NC(=O)CCS(=O)(=O)c2ccc(F)cc2)o1 | . | 10.3% | . | 9.2µM* | . | 8.2µM*
CCc1nn(CCCC(=O)N(C)Cc2ccccc2)c(=O)c2cc3occc3n12 | -16.6% | 0.0% | 6.8% | ? | -2.0% | 16.4µM*
COc1cc(OC)cc(-c2cc3ncccc3cn2)c1 | . | 31.6µM* | ? | ? | . | ?
O=C(c1cc(-c2ccncc2)nc2ccccc12)N1CCN(Cc2ccccc2)CC1 | . | -14.2% | 20.6µM* | 20.6µM* | . | 20.6µM*
c1cc2c(cc1CN1CCCC1)CNCCO2 | . | 54.2% | . | . | . | .
O=C(c1cccc(F)c1)N1CCN(c2nnc3ccc(Cl)cn23)CC1 | . | 42.7% | . | . | . | .
CCOC(=O)c1c(NC(=O)c2cccs2)sc2c1CC(C)(C)OC2 | 8.1%[10 µM] | ? | 9.2µM* | 25.9µM* | -15.9% | ?
COc1ccc(NC(=O)c2ccc3nc(-n4cccc4)sc3c2)cc1 | . | -4.5% | . | . | . | .
CCC(C(=O)NC(C)(C)C)n1c(C(c2ccccc2)c2ccccc2)nc2ccccc21 (configuration not stated) | . | 9.2% | . | ? | . | 18.4µM*
COc1ccc(C(O)c2ncc(-c3cccc(OC)c3)[nH]2)cc1 (configuration not stated) | . | 9.0% | . | -22.2% | . | -6.6%
CCN(CC(=O)Nc1c(F)cccc1F)C(=O)c1nn(Cc2ccccc2)c(=O)c2ccccc12 | . | 8.7% | . | . | . | .
COc1ccc(NC(=O)c2c(NCc3cccs3)sc3c2CCCCC3)c(OC)c1 | . | ? | . | 14.6µM* | . | ?
O=C(NCCCN1CCCCCC1)C(c1ccccc1)C1CCCCC1 (configuration not stated) | . | 3.1% | . | 16.4µM* | . | ?
O=C(NCc1ccc(Cl)cc1Cl)c1cccc(N2CCCS2(=O)=O)c1 | . | 0.0% | . | ? | . | 16.4µM*
CCNc1ccc(Br)cc(C(=O)/C=C/c2ccc(Cl)cc2Cl)c1=O | 5.01µM* | 7.08µM* | ? | 9.2µM* | 12.6µM* | 10.3µM*
COc1ccccc1CN(C)C(=O)c1ccccc1SCC(=O)N1CCCC1 | . | 24.0% | ? | -6.3% | . | ?
SMILES | RORgamma inh | 12-LOX inh | ELG1 repair inh | DT40 TDP1 no CPT | VP16 counter | TDP1 cell CPT
Cc1ccc(C(=O)N/C(=C/c2ccccc2F)C(=O)NCCCn2ccnc2)cc1 | -10.2% | -0.6% | 13.0% | 17.2% | 8.8% | ?
Cc1ccc(OCCNC(=O)c2ccc3ccccc3n2)cc1 | 37.9% | -25.7% | ? | ? | 1.3% | ?
CNC(=O)c1ccc(Nc2nnc(-c3ccc(C(N)=O)cc3)c3ccccc23)cc1 | -0.7% | ? | 0.9% | 2.9% | 2.9% | 2.9%
CCOC(=O)Cc1ccc(NC(=O)Nc2ccc(OCc3cc(=O)n4ccccc4n3)cc2)cc1 | . | 7.4% | . | . | . | .
COc1ccc(N2Cc3c(ncnc3N3CCN(C(C)=O)CC3)N(C)CC2=O)cc1 | . | 16.9% | . | . | . | .
Cc1nn(Cc2ccc(Cl)c(Cl)c2)c(C)c1NC(=O)c1cc(-c2ccc3c(c2)OCO3)on1 | 1.3% | 17.5% | ? | 20.6µM* | -10.8% | 18.4µM*
COc1ccc(COC(=O)C2=C(C)NC(=O)NC2c2ccccc2OC(C)C)cc1 (configuration not stated) | 16.2% | ? | -14.1% | 18.4µM* | -14.8% | -28.7%
O=Cc1c(Cl)[nH]c2ccccc12 | . | 30.4% | . | . | . | .
O=C(NCc1cccnc1)C1CCN(Cc2cc3ccccc3n2Cc2ccccc2)CC1 | . | -3.1% | . | 13µM* | . | ?
COc1cccc(C(=O)Nc2ccc3c(N4CCOCC4)ncnc3c2)c1 | . | 21.9% | . | . | . | .
CC(C)CCC(O)(CCC(C)C)C(=O)NN1CCCCC1 | -9.1% | -13.9% | 6.7% | 0.1% | ? | -24.8%
CC(=O)c1ccc(NS(=O)(=O)c2ccc3[nH]c4c(c3c2)CCCC4)cc1 | . | ? | . | -26.1% | . | -3.9%
CCCCN(CCCC)c1cc(F)nc(N)n1 | . | -5.3% | . | . | . | .
Cc1cccc(C(=O)NC(Nc2cccc(Cl)c2)C(Cl)(Cl)Cl)c1 (configuration not stated) | . | 45.4% | . | . | . | .
Cc1ccc(Cl)cc1NC(=O)Cn1c(=O)n(Cc2ccccc2)c(=O)c2oc3ccccc3c21 | . | -13.7% | . | ? | . | ?
NC1(C#Cc2ccc3oc(=O)c(-n4cc(C5(O)CCCCC5)nn4)cc3c2)CCCCC1 | . | ? | 22.9% | -17.0% | . | -1.3%
COc1ccc(-c2nnc(-c3ccccc3O)o2)cc1 | ? | 1.4% | ? | 10.3µM* | 12.6µM* | ?
CCOC(=O)C(C(=O)OCC)C(c1ccccc1)N1CCN(c2ccccc2)CC1 (configuration not stated) | . | 10.7% | . | 20.6µM* | . | ?
Cc1nc2ccc(S(=O)(=O)Nc3ccccc3C)cc2s1 | 7.6% | 17.3% | ? | 18.4µM* | -2.6% | ?
Cc1cc(C)cc(N(CCC(=O)O)S(=O)(=O)c2ccc(Cl)cc2)c1 | -3.4% | ? | 8.2% | 10.4% | -9.7% | 4.2%
